Consider 66 compounds from ChEMBL document CHEMBL4513216, “Probing the Open Global Health Chemical Diversity Library for Multistage-Active Starting Points for Next-Generation Antimalarials” (ACS Infect Dis, 2020).

Hit rate of the full screen: of about 68,000 compounds, about 2,700 (4%) showed an effect of 50% or more. Many of the other results were omitted from the sample, so strong results are more common in it than they were.

This assay has as its system Plasmodium berghei. In words: Screen against P. berghei liver stage (PbLuc), transformed with Luciferase, at 2uM. It is filed as functional, HepG2. The conditions noted are these: tested at 2 uM.
Turning to `O=C1CCCc2cc(-c3csc(CCN4CCOC4=O)n3)ccc2N1`, the INHIBITION was 33.01%.

Consider `COC(=O)c1cccc(S(=O)(=O)NC(=O)COC2CCCCC2)c1`, for which the INHIBITION is listed as 19.64%.

With `c1cnnc(N2CCCC2CNCc2ccsc2)c1` (stereo unspecified), the INHIBITION turned out to be 54.85%.

Consider `CN(C)c1cc2c(nn1)CCN(C(=O)c1cc3c(s1)CCOC3)C2`, for which the INHIBITION is listed as 56.05%.

As to `Cc1nn(C)c(N(C)C)c1CNCc1cccnc1N1CCOCC1`, the INHIBITION is on record as 28.81%.

For `COCCNC(=O)C1CN(Cc2csc(C)n2)Cc2ccnn2C1` (stereo unspecified), the INHIBITION was 47.54%.

Regarding `Cc1c(Br)cc2c(c1C)OCC(N(C)C)C2=O` (stereo unspecified), the INHIBITION is given as -5.64%.

Turning to `CC(C)CN1CCC2(CCN(CC3CC3)CC2)C1=O`, the INHIBITION is listed as 16.25%.

`Cc1csc(N2CCCN(C(=O)c3c(C)noc3C)CC2)n1`: the INHIBITION was 24.65%.

In the case of `Cc1ccc(O)c(C(=O)N2CCOCC2c2c(C)n[nH]c2C)c1` (stereo unspecified), the INHIBITION is recorded as 24.02%.

Take `Cc1cnc2n(c1=O)CC(C(=O)NCc1ccccc1Cl)CS2` (stereo unspecified): the INHIBITION was 39.58%.

With `Cn1nc(C(=O)N2CCOCC2)cc1C(=O)Nc1c(Cl)cccc1Cl`, the INHIBITION is 13.45%.

On to `Cn1c2c(ccc1=O)CC(Nc1ncc(F)cn1)CC2` (stereo unspecified), for which the INHIBITION is 6.22%.

As for `c1cn(Cc2nnc(C3CCN(C4CCOCC4)CC3)n2C2CC2)cn1`, the INHIBITION is 24.88%.

For `CC1CN(C)c2ccccc2N(C(=O)c2ccc(=O)n(C)c2)C1` (stereo unspecified), the INHIBITION worked out at 15.47%.

In the case of `COc1ccc2c(ccn2CCC(=O)NCc2ccc(C(=O)O)cc2)c1`, the INHIBITION stood at 42.94%.

Turning to `O=C(O)C1(Cc2ccc(F)cc2F)CCCN(Cc2ccncc2)C1` (stereo unspecified), the INHIBITION stood at 43.57%.

As for `O=C(Cn1cnc(-c2cccs2)cc1=O)Nc1cccnc1`, the INHIBITION turned out to be -8.7%.

In the case of `CCN1CC2(CCC1=O)CCN(CCc1nccn1C)CC2`, the INHIBITION is 25.65%.

Turning to `CC(C)c1nnc2n1CCN(CC(=O)N1CCc3ccccc3C1)C2`, the INHIBITION came to 54.92%.

Regarding `CCc1csc(NC(=O)NCc2ccccn2)n1`, the INHIBITION is listed as 29.32%.

With `Cc1cnc(N)c(C(=O)C2CCN(C(=O)c3cnc(C)nc3C)CC2)c1`, the INHIBITION is on record as 69.08%.

Regarding `CC(C)c1nccn1C(C)C(=O)NC1CCN(S(C)(=O)=O)CC1` (stereo unspecified), the INHIBITION worked out at 8.13%.

Regarding `Cc1nc(CN2CCCC2Cn2cncn2)no1` (stereo unspecified), the INHIBITION is listed as -21.93%.

For `Cc1cc(C)n2ncc(CN3CCC(Cn4cc(CO)nn4)CC3)c2n1`, the INHIBITION is listed as 64.9%.

Turning to `COCCNC(=O)Cn1cc(NC(=O)c2ccc(C(C)(C)C)cc2)cn1`, the INHIBITION was -38.81%.

Take `CN(C(=O)CCc1ccncc1)C1CCCN(CCc2ccccc2)C1` (stereo unspecified): the INHIBITION is on record as 42.17%.

As for `Cc1cccc(COC[C@@H]2CC[C@H]3[C@H](CCN3C(=O)CC3CC3)O2)n1`, the INHIBITION amounted to 51.72%.

For the compound `Cc1cnn(CCNCc2ccc(OCc3cccnc3)cc2)c1`, the INHIBITION stood at 88.86%.

Turning to `O=C1CN([C@@H]2CC[C@@H](NS(=O)(=O)c3ccc(F)cc3)[C@H]2O)CCN1`, the INHIBITION is recorded as 22.95%.

Turning to `O=C(C1CCCN1Cc1nc(-c2ccco2)no1)N1CCSCC1` (stereo unspecified), the INHIBITION came out at 58.05%.

As for `Cn1ccnc1C(=O)N1CCC2(CCN2c2ncccn2)C1` (stereo unspecified), the INHIBITION is given as 6.07%.

For the compound `O=C(CCn1ncc2c(Cl)cccc21)NCC1CC1`, the INHIBITION came out at 20.8%.

Regarding `CN(CCCOc1ccccc1)C(=O)c1csc(-c2nnc[nH]2)n1`, the INHIBITION was found to be 35.94%.

`COc1c[nH]c(C(=O)Nc2nc(C(C)(C)C)cs2)cc1=O`: the INHIBITION is 34.71%.

`CC(C)(C)S(=O)(=O)CCNC(=O)NCCCc1cccc(F)c1`: the INHIBITION is on record as 26.02%.

Consider `CC(CN(C)C)Nc1nc(O)cc(Cc2ccccc2F)n1` (stereo unspecified), for which the INHIBITION is on record as 21%.

As for `CN(C)CCC1CCN(Cc2ccn(C)c(=O)c2)CC1`, the INHIBITION is 16.84%.

In the case of `Cc1nc(-c2ccccc2C(=O)O)cc(C2CCN(C(C)C)C2)n1` (stereo unspecified), the INHIBITION was found to be 17.01%.

Take `CSCCNC(=O)c1coc(COc2ccc(F)cc2)n1`: the INHIBITION is given as 1.88%.

As to `CNC(=O)c1cccnc1NCc1ccc(Cn2cccn2)cc1`, the INHIBITION came out at -6.29%.

As to `Cn1cccc1CN(C(=O)Cc1cccs1)C1CC1`, the INHIBITION is given as 51.96%.

Turning to `Cn1cc(CN2CCC3(CC2)CN(C(=O)c2cnccn2)CCO3)cn1`, the INHIBITION was 2.22%.

As for `CCCc1nc2c(c(C)c(C)n2Cc2ccccn2)c(N)c1CC`, the INHIBITION is listed as -17.84%.

Consider `CCN1C(=O)CO[C@@H]2CN(C(=O)C3CCOCC3)C[C@H]21`, for which the INHIBITION worked out at 18.31%.

In the case of `CCCN1CCN(Cc2cn(CCC(N)=O)c3ccccc23)CC1`, the INHIBITION came out at 38.62%.

Consider `CS(=O)(=O)c1nccn1Cc1ccc(OC(F)F)cc1`, for which the INHIBITION is -35.45%.

Take `N[C@H]1CN(C(=O)Cc2ccc(CO)cc2)C[C@@H]1C1CC1`: the INHIBITION is 39.97%.

Take `Cc1cnn(C2CCCN(C(=O)c3ccc(O)nc3)C2)c1` (stereo unspecified): the INHIBITION is listed as 45.83%.

On to `Cc1cn(CC(=O)NC2CCC(C(=O)O)CC2)c2ccccc12` (stereo unspecified), for which the INHIBITION was determined as 0.13%.

`CCc1cnc(CN(C(C)=O)C2CCN(CCc3ccncc3)C2)o1` (stereo unspecified): the INHIBITION was 17.31%.

As for `CCOCc1nc2c(c(NCCNC(C)=O)n1)CCN(C(C)=O)CC2`, the INHIBITION is recorded as 18.28%.

For `Cn1c(CCCNC(=O)Nc2cn[nH]c2)nc2ccccc21`, the INHIBITION is on record as 29.13%.

For `CN(C)CCN1CC[C@@H]2O[C@@H](COCC(=O)N3CCCC3)CC[C@@H]21`, the INHIBITION is reported as -30.82%.

Turning to `CC(=O)c1cc(CC(=O)N2CCN(CCOc3ccccc3)CC2)cs1`, the INHIBITION is given as -18.33%.

With `COC(=O)c1cc(C(=O)N2CCCCCC2)n(-c2ccccc2)n1`, the INHIBITION stood at 63.95%.

On to `CCc1nnc(CN(C)Cc2nc(-c3ccccc3Cl)oc2C)o1`, for which the INHIBITION amounted to 15.84%.

For the compound `CCOC(=O)N1CCC(Oc2ccc(C(F)(F)F)cn2)CC1`, the INHIBITION is on record as 30.98%.

In the case of `COc1ncc(C2(O)CCN(Cc3ccc(F)c(F)c3)CC2)c(OC)n1`, the INHIBITION is 10.83%.

On to `Cn1cc(-c2nc(CN3CCc4c(ncn4C)C3)cs2)cn1`, for which the INHIBITION turned out to be 14.06%.

With `O=C(c1cc(CC2(NCc3ccccc3)COC2)no1)N1CCCCC1`, the INHIBITION came to 56.76%.

Turning to `CN(C)C(=O)[C@@H]1C[C@@H]2[C@@H](CCN2Cc2nccs2)O1`, the INHIBITION was found to be 55.11%.

On to `CC(C)COC1CC2(CCN(Cc3nccn3C)CC2)C1`, for which the INHIBITION stood at 58.93%.

For the compound `CC(C)(C)CC(=O)N[C@@H]1CO[C@H](CNC(=O)c2ccncc2)[C@H]1O`, the INHIBITION is 17.9%.

As to `CC(C)Nc1nc(-c2ccccc2)nc2c1CCN(C(=O)CC#N)CC2`, the INHIBITION is 27.22%.

`Cc1ccc(-c2nc(C(=O)NCC3CCOC3)cs2)cc1` (stereo unspecified): the INHIBITION came out at 49.9%.
